This is a sample that favours compounds with a hit; in the whole collection about 1.3% have one here.
TRPV1 PAM = human TRPV1 potentiation | Q8NER1 | TRPV1-expressing cells, Fluo-8 calcium influx, capsaicin EC20 potentiation | potentiation, % at 8.33 µM | 320,000 tested, 0.02% active; in the data active means potentiation above about 80%; inconclusive means between about 30% and that limit; further: 0% is about no effect
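TRPV1-expressing cells were cultured overnight at 35.5C and loaded with Fluo-8 calcium dye for 40 to 90 min at room temperature. After a 10 s baseline, compound was added and calcium influx was read kinetically for 3 min (ex 480/em 520 nm).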
KCNH2 WT inh = inhibitors of human wildtype KCNH2 potassium channel; activity change, % at 1.84 µM; 340,000 tested, 0.37% active; U2OS, BacMam KCNH2, thallium flux FluxOr; hits give low values; Q12809;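 active means maximum activity change below -70%; inconclusive means maximum activity change between -70% and -50%; inactive means maximum activity change above -50%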; further: on the % scale 0 is the no-effect control and ±100 the full control effect
Target sequence (Q12809 whole entry, looked up): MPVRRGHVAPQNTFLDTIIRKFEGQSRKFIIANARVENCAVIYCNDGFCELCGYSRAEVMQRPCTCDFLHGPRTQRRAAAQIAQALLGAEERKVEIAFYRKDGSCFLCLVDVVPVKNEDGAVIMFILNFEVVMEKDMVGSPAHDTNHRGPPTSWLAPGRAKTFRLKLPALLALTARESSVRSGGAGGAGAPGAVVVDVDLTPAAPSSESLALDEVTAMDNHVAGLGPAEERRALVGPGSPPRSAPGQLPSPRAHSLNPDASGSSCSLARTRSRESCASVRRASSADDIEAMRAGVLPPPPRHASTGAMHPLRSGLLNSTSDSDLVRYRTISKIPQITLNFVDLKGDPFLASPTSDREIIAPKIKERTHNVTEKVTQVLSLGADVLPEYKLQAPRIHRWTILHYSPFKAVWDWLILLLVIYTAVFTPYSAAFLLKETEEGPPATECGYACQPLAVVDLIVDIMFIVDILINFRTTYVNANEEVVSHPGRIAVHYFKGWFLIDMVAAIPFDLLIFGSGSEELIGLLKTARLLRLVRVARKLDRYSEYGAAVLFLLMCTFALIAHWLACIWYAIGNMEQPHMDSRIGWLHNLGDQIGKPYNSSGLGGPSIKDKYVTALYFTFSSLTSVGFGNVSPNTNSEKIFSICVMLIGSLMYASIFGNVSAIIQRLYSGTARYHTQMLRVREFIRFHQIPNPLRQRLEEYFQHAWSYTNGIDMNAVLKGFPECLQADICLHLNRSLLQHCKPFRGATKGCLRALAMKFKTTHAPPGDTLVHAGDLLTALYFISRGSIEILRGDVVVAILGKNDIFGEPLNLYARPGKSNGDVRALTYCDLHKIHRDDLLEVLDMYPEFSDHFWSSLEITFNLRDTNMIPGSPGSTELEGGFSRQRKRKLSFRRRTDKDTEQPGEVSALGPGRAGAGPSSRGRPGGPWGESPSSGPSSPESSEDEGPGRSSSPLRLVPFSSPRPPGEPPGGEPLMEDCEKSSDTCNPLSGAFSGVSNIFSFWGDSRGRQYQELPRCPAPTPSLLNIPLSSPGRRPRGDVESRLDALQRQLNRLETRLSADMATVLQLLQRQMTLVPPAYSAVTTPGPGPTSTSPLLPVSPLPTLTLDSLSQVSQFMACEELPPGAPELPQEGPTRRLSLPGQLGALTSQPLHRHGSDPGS
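U2OS cells were transduced with wild-type KCNH2 virus (2.03 x 10^8 / mL) for 4 h at room temperature, then cultured overnight at 37 C. Thallium flux was read with FluxOr dye. Rate constants were normalized to DMSO controls.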
TRPV1 ag = activates the human vanilloid receptor TRPV1. Q8NER1. TRPV1-expressing cells, Fluo-8 calcium influx, agonist mode. activation, % at 8.33 µM. 320,000 tested, 0.19% active. AID 540275; in the data active means activation above about 80%; inconclusive means between about 30% and that limit; further: 0% is about no effect
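Fluo-8 calcium influx in TRPV1-expressing cells, kinetic read (ex 480/em 520 nm). Compound added and read 3 min for agonist activity, followed by capsaicin at EC20 final and 2 min further read for enhancement.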
TRPML1 agonist = activates the human TRPML1 channel; activation, % (no concentration beside the values); 410,000 tested, 0.12% active; Q9GZU1; TRPML1-expressing cells, Ca2+ dye fluorescence, FDSS; AID 624414; in the data active means activation above about 50%; inconclusive means mostly about 30% to 49%; further: 0% is about no effect
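Calcium fluorescence on an FDSS kinetic reader gave the read-out. Tet-induced TRPML1-DL cells were plated overnight, dye-loaded (Ca8 with quencher, 45-90 min, room temperature, dark), then read 110 s after compound addition, and again 110 s after 4uM final 54-4 (EC80).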
TRPML1 inh = inhibitors of human TRPML1 channel; 390,000 tested, 0.02% active; activity change, negative = inhibition, % (concentration not given with the values); TRPML1-inducible cells, Ca2+ dye fluorescence, FDSS; hits give low values; inhibition of EC80 agonist-evoked calcium signal; Q9GZU1; in the data active means activity change below about -50%; inconclusive means between about -30% and that limit;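 further: stimulus is agonist 54-4 at its EC80 concentration; on the % scale 0 is the no-effect control and ±100 the full control effect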
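Calcium fluorescence in TRPML1-DL cells induced overnight with Tet: a 110 s read after compound pin addition, then a 110 s antagonist read after challenge with 54-4 at 4 uM final (EC80).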
KCNH2 3.1 block = KCNH2 3.1 (human) potassium channel inhibition; activity change, % (tested at about 1.8 µM); 340,000 tested, 0.95% active; U2OS KCNH2 3.1, thallium flux FluxOr; hits give low values; AID 720553;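 active means maximum activity change below -70%; inconclusive means maximum activity change from -70% to -50%; inactive means maximum activity change above -50%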;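 further: thallium influx rate constant from kinetic fluorescence after stimulation buffer; on the % scale 0 is the no-effect control and ±100 the full control effect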
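We transduce U2OS cells with the mutant 3.1 virus, culture them overnight, load FluxOr with Red40 quencher for 45 min, then add stimulation buffer and read kinetically for 2 min to derive a normalized rate constant.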
An asterisk follows results filed as active; ? = inconclusive; / = no result shown.

SMILES	TRPV1 PAM	KCNH2 WT inh	TRPV1 ag	TRPML1 agonist	TRPML1 inh	KCNH2 3.1 block
CN1CCC(N(C)C(=O)c2cc(S(=O)(=O)N3CCOCC3)ccc2Cl)CC1	/	-1	/	1	15	13
C/C(=N\NC(=S)NC(C)C)c1ccccc1	-13	1	26	/	/	26
CCOC(=O)c1c(C)[nH]c(C)c1C(=O)COC(=O)c1nn(CC)c(=O)c2ccccc12	/	-102*	/	1	16	-5
O=C(C1=C[C@@H](c2ccc(C(F)(F)F)cc2)C[C@@H](OCCCCO)O1)N1CCN(Cc2ccccc2)CC1	-8	1	?	-1	0	-123*
COc1ccc(S(=O)(=O)N2CCN(C(=O)c3cc(-c4ccccc4OC)n[nH]3)CC2)cc1	17	-3	82*	2	2	-6
Cc1cc2cc(CN(Cc3ccc4c(c3)OCO4)C(=O)c3cnccn3)c3nnnn3c2cc1C	-7	-7	13	0	15	-4
CCCCCCCCCOC(=O)CNc1nc(C#N)nc(NCC(=O)OCCCCCCCCC)n1	/	/	/	0	/	/
C/C(=N/O)c1ccc2c(c1)OCCOCCOc1cc(/C(C)=N/O)ccc1OCCOCCO2	6	-42	-3	1	-12	-74*
O=C(O)c1nc(NCCc2ccccc2)ncc1Cl	-7	-113*	-3	0	74	-180*
Nc1cccc2cccnc12	/	/	/	0	/	/
CCOC(=O)c1ccc(NC(=S)N(CCCN2CCCC(C)C2)Cc2cccs2)cc1 (configuration not stated)	-17	-89*	3	0	-13	-80*
COc1ccc(CCNC(=O)CSc2nc(O)cc(=O)[nH]2)cc1OC	-20	-1	0	1	-18	-80*
COc1c(C)cc(S(=O)(=O)N2CCOCC2)c(C)c1C	8	-4	1	0	79	-172*
CCCC(CC)Sc1nc2c([nH]1)c(=S)n(C)c(=O)n2C (configuration not stated)	/	-92*	/	3	-22	-14
Nc1c(C(=O)NCc2ccccc2)sc2nc(N3CCOCC3)c3c(c12)CCCC3	-6	4	1	5	7	-72*
CCOC(=O)[C@H]1[C@H]2COc3cc(OC)ccc3[C@@H]2N2C(=O)c3ccc(C)cc3NC(=O)[C@@]12C	5	-1	82*	3	35	29
COc1ccc(/C=C/CN2CCN(Cc3cccc(OC)c3)C(CCO)C2)cc1 (configuration not stated)	2	-1	3	0	46	-17
Cc1cc(I)ccc1Nc1nc(NCCN2CCOCC2)nc(N2CCOCC2)n1	/	/	/	0	/	/
COc1cccc(SCc2noc(C(=O)NCCCN3CCOCC3)c2C(=O)NCCCN2CCOCC2)c1	/	0	/	0	33	-98*
O=C1NC[C@H](Cc2ccccc2)N(CC2CCN(CCCC3CCCC3)CC2)C1=O	/	-130*	/	0	-11	-80*
CC(C)(C)NC(=O)CCc1nnc(Cc2c[nH]c3ccccc23)o1	-17	-12	5	2	-13	-110*
O=C(O)c1ccc(C[n+]2c(-c3ccccc3)csc2Nc2ccccc2)cc1	-2	-4	2	0	-5	-2
O=C(c1cccn2c(=O)c3ccccc3nc12)N1CCN(Cc2ccc3c(c2)OCO3)CC1	1	25	2	0	-7	-12
O=C(NCCCn1ccnc1)c1cc(-c2ccncc2)nc2ccccc12	9	-2	-1	0	-21	?
COC(=O)c1ccccc1NC(=O)CSc1nnc(-c2cccnc2)n1C	-5	12	3	-1	0	16
CC(Oc1cccc(Br)c1)C(=O)NNC(=O)CCS(=O)(=O)c1ccccc1 (configuration not stated)	/	-6	/	-1	3	-102*
COc1ccc(-c2cc(C(=O)NCCc3ccc(S(N)(=O)=O)cc3)c3ccccc3n2)cc1	-8	8	0	-1	-2	-78*
N#Cc1ccc(C23CC4(C2)[C@H](CN(Cc2ccc(C(F)(F)F)cc2)[C@@H]4c2ccccc2)C3c2ccc(Cl)nc2)cc1 (some centres not stated)	-21	/	6	/	/	/
CNC(=O)C1CCC(Cn2c(=O)c3sccc3n(CC(=O)NCc3ccccc3)c2=O)CC1 (configuration not stated)	/	/	/	0	8	/
CCN1CCN(S(=O)(=O)c2ccc(Cl)c(C(=O)Nc3cc(Cl)ccc3N3CCOCC3)c2)CC1	-12	6	23	74*	-20	-1

Compound activity deposited in PubChem BioAssay by National Center for Advancing Translational Sciences (NCATS).
